The supplement of paper PMC11624193, “Coupling cellular drug-target engagement to downstream pharmacology with CeTEAM” (Nature Communications, 2024)
Several values for one entry are separate records, joined by “and”; a condition that tells them apart may be missing. Equal entries are not always repeated. Structures can show the parent of a compound that is named as a salt. A number with no mark means an inactive call.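 Rule for the calls: active = log2 fold change beyond 2 SD from the library mean after excluding viability outliers; inactive = within 2 SD.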

The compounds below were run against PARP1 L713F-nLuc biosensor (HCT116) (UniProt P09874) (assay: PARP1 L713F-nLuc/akaLuc ratio relative to DMSO control (biosensor stabilization) (fold change); higher = more PARP1 biosensor stabilization (target engagement / stabilizer), active = hit call of the paper). Settings: stock concentration (mM; final µM = stock mM x 1): 10; 24 h.
Sequence of PARP1 L713F-nLuc biosensor (HCT116) (P09874 whole entry L713F, looked up): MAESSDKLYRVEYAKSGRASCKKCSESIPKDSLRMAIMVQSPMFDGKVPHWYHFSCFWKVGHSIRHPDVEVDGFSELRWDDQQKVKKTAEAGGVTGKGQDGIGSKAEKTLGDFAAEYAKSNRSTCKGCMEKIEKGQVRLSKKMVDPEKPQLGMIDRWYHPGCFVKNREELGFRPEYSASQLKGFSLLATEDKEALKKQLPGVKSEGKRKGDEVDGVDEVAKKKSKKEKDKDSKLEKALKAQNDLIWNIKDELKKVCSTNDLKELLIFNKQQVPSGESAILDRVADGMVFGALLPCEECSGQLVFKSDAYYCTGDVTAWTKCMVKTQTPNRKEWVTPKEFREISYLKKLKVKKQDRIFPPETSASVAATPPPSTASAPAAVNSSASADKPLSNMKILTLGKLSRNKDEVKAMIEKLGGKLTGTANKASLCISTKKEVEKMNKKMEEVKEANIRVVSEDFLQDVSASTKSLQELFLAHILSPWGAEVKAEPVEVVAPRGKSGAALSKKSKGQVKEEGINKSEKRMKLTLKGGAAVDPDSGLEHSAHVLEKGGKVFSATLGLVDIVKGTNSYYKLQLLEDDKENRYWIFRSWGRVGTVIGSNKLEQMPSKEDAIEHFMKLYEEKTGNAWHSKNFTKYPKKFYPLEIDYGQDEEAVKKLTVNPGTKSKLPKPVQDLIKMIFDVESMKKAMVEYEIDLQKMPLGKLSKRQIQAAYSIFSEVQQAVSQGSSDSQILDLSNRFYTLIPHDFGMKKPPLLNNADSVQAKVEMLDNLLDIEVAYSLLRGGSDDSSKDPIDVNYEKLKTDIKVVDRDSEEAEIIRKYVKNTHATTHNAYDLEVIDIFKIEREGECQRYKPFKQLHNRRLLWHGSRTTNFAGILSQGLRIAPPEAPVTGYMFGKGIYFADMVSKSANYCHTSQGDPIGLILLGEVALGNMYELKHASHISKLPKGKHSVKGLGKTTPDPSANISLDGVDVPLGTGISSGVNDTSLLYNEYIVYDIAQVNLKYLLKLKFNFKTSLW

SMILES	PARP1 L713F-nLuc/akaLuc ratio
O=C(NCc1ccncc1)C12CC3CC(C1)CC(c1ccc(Cl)cc1)(C3)C2	0.757
O[C@@H]1CO[C@H]2[C@@H]1OC[C@H]2Oc1nc2nc(-c3ccc(-c4ccccc4)cc3)c(Cl)cc2[nH]1	0.439
O=C(O)CCNc1cc(N2CCc3ccccc3CC2)nc(-c2cccnc2)n1	1.22
Cn1cc(C2=C(c3cn(CCCSC(=N)N)c4ccccc34)C(=O)NC2=O)c2ccccc21 [Ro 31-8220 (mesylate)]	1.62
Cc1cnc(Nc2ccc(OCCN3CCCC3)cc2)nc1Nc1cccc(S(=O)(=O)NC(C)(C)C)c1 [Fedratinib]	0.694
Cc1nc(N)sc1-c1ccnc(Nc2ccc(N3CCOCC3)cc2)n1	0.726
NC(=O)[C@H]1CCCc2c1[nH]c1ccc(Cl)cc21 [(S)-Selisistat]	0.706
CC(=O)N1CCN([C@H]2CCC[C@@H](NC(=O)c3cc4c(F)ccc(C)c4[nH]3)C2)CC1	1.5
N[C@H]1C(O)O[C@H](CO)[C@@H](O)[C@@H]1O (some centres undefined) [Glucosamine (hydrochloride)]	1.15
Cc1ncc(F)c(Nc2n[nH]c3c2CN(C(=O)N2C[C@@H](C)N(CC4CCOCC4)C[C@@H]2C)C3(C)C)n1	1.25
COc1cc(-c2cn(C)c(=O)c3cnccc23)cc(OC)c1CN1CCN(CCCCCOc2cc(-c3scnc3C)ccc2CNC(=O)[C@@H]2C[C@@H](O)CN2C(=O)[C@@H](NC(=O)C2(F)CC2)C(C)(C)C)CC1	0.634
CC1=C(CC[C@@H](C)CO[C@@H]2O[C@H](CO)[C@@H](O)[C@H](O)[C@H]2O)O[C@H]2C[C@H]3[C@@H]4CC=C5C[C@@H](O[C@@H]6O[C@H](CO)[C@@H](O[C@@H]7O[C@@H](C)[C@H](O)[C@@H](O)[C@H]7O)[C@H](O)[C@H]6O[C@@H]6O[C@@H](C)[C@H](O)[C@@H](O)[C@H]6O)CC[C@]5(C)[C@H]4CC[C@]3(C)[C@@H]12 [Pseudoprotodioscin]	0.989
CCCC(CCC)C(=O)O [Valproic acid]	1.52
O=C1c2cccc(O)c2C(=O)c2c(O)cccc21 [Danthron]	1.32
CCN(CC)CCCC(C)Nc1c2ccc(Cl)cc2nc2ccc(OC)cc12 (centres undefined) [Quinacrine Dihydrochloride Dihydrate]	0.656
Cc1cc(-c2ncc(CC(=O)Nc3ccc(-c4cnccn4)cn3)cc2C)ccn1	1.03
CC/C(=C(\c1ccc(O)cc1)c1ccc(OCCN(C)C)cc1)c1ccccc1 [4-Hydroxytamoxifen]	0.97
O=C(Nc1ccc2c(O)cc(S(=O)(=O)O)cc2c1)Nc1ccc2c(O)cc(S(=O)(=O)O)cc2c1 [AMI-1 (free acid)]	1.04
O=C(O)c1ccc(CN2CCC(CN[C@@H]3C[C@H]3c3ccccc3)CC2)cc1	0.815 and 0.79 and 0.987
CCC(CC)(NC(=O)C(C)C)C(=O)N[C@@H](CCCN=C(N)N)C(=O)NC1(C(=O)NC(c2ccc(F)cc2)c2ccc(F)cc2)CCCC1	0.991
CC(=O)Nc1cccc(-n2c(=O)n(C3CC3)c(=O)c3c(Nc4ccc(I)cc4F)n(C)c(=O)c(C)c32)c1	0.502
CNCCN1CCC(OCc2ccccc2)CC1	0.908
C/C=C(/C)C(=O)O[C@H]1Cc2cc3ccc(=O)oc3cc2OC1(C)C [Decursinol angelate]	0.885
O=C(O)CC[C@H]1CC[C@@](c2cc(F)ccc2F)(S(=O)(=O)c2ccc(Cl)cc2)CC1	0.688
